# Values joined by “and” are separate entries in the source; they are usually repeats but may differ in a detail not shown here. Identical values can stand only once. Among all 5,500 compounds or so, about 2,000 (36%) were called active. Another 18% or so got no clear call; they are omitted. The list shows a part of the results. A number with no mark means an inactive call. Cut-off read from the data, not from the text of the source: active = normalized growth mostly below about 0.91 (no sharp cut-off); inconclusive = no clear call, values can overlap the other calls; inactive = mostly above about 0.92.
# Test: chemical genetic growth profiling, strain panel (AID 1159580);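 note: tested at 20 µM; growth read once vehicle control cultures reached saturation at 30 °C; 1 = growth at the plate median or of vehicle wells; lower values mean less growth of the strain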
# Settings: S. cerevisiae deletion strains, growth OD
compound,measurement,setting,value
CC1=C(/C=C/C(C)=C/C=C/C(C)=C/C=C/C=C(C)/C=C/C=C(C)/C=C/C2=C(C)CCCC2(C)C)C(C)(C)CCC1,normalized growth,"locus YAL021C, strain ccr4, active compounds read low",0.978
same,normalized growth,"locus YAL026C, strain drs2, active compounds read low",0.997
same,normalized growth,"locus YAL030W, strain snc1, active compounds read low",0.995
same,normalized growth,"locus YBL061C, strain skt5, active compounds read low",0.997
same,normalized growth,"locus YBR009C, strain hhf1, active compounds read low",1.1 [resistant] (active)
same,normalized growth,"locus YBR021W, strain FUR4, active compounds read low",0.99
same,normalized growth,"locus YBR023C, strain chs3, active compounds read low",0.992
same,normalized growth,"locus YBR171W, strain sec66, active compounds read low",0.977
same,normalized growth,"locus YBR229C, strain ROT2, active compounds read low",1.01
same,normalized growth,"locus YBR231C, strain swc5, active compounds read low",1.02
same,normalized growth,"locus YBR279W, strain paf1, active compounds read low",0.987
same,normalized growth,"locus YCL011C, strain gbp2, active compounds read low",0.997
same,normalized growth,"locus YCL016C, strain dcc1, active compounds read low",1.01
same,normalized growth,"locus YCL029C, strain bik1, active compounds read low",1.02
same,normalized growth,"locus YCL061C, strain MRC1, active compounds read low",0.995
same,normalized growth,"locus YCL069W, strain vba3, active compounds read low",0.997
same,normalized growth,"locus YCR088W, strain abp1, active compounds read low",0.995
same,normalized growth,"locus YDL005C, strain med2, active compounds read low",0.998
same,normalized growth,"locus YDL035C, strain GPR1, active compounds read low",1
same,normalized growth,"locus YDL040C, strain nat1, active compounds read low",0.995
same,normalized growth,"locus YDL074C, strain BRE1, active compounds read low",1
same,normalized growth,"locus YDL101C, strain DUN1, active compounds read low",1.01
same,normalized growth,"locus YDL134C, strain PPH21, active compounds read low",1.01
same,normalized growth,"locus YDL185W, strain tfp1, active compounds read low",1.02
same,normalized growth,"locus YDL192W, strain arf1, active compounds read low",1.02
same,normalized growth,"locus YDR001C, strain nth1, active compounds read low",0.987
same,normalized growth,"locus YDR069C, strain doa4, active compounds read low",0.994
same,normalized growth,"locus YDR101C, strain arx1, active compounds read low",0.982
same,normalized growth,"locus YDR137W, strain rgp1, active compounds read low",0.964
same,normalized growth,"locus YDR150W, strain NUM1, active compounds read low",1.01
same,normalized growth,"locus YDR159W, strain sac3, active compounds read low",1.01
same,normalized growth,"locus YDR162C, strain NBP2, active compounds read low",1.02
same,normalized growth,"locus YDR195W, strain ref2",0.999
same,normalized growth,"locus YDR297W, strain sur2, active compounds read low",1.02
same,normalized growth,"locus YDR318W, strain mcm21, active compounds read low",1.01
same,normalized growth,"locus YDR334W, strain swr1, active compounds read low",0.99
same,normalized growth,"locus YDR335W, strain msn5, active compounds read low",0.997
same,normalized growth,"locus YDR388W, active compounds read low",1.01
same,normalized growth,"locus YDR392W, strain spt3, active compounds read low",0.982
same,normalized growth,"locus YDR502C, strain sam2, active compounds read low",0.993
same,normalized growth,"locus YEL003W, strain gim4, active compounds read low",1.02
same,normalized growth,"locus YEL037C, strain rad23, active compounds read low",0.999
same,normalized growth,"locus YEL061C, strain CIN8 (second series), active compounds read low",0.997
same,normalized growth,"locus YEL061C, strain CIN8, active compounds read low",1.01
same,normalized growth,"locus YER015W, strain faa2, active compounds read low",0.973
same,normalized growth,"locus YER016W, strain bim1, active compounds read low",1
same,normalized growth,"locus YER110C, active compounds read low",1
same,normalized growth,"locus YER111C, strain swi4, active compounds read low",0.983
same,normalized growth,"locus YER155C, strain BEM2 (second series), active compounds read low",1.04
same,normalized growth,"locus YER155C, strain BEM2, active compounds read low",1.01
same,normalized growth,"locus YER167W, strain BCK2, active compounds read low",1.01
same,normalized growth,"locus YFR010W, strain ubp6, active compounds read low",1
same,normalized growth,"locus YGL078C, strain dbp3, active compounds read low",0.996
same,normalized growth,"locus YGL086W, strain mad1, active compounds read low",1.01
same,normalized growth,"locus YGL167C, strain pmr1, active compounds read low",0.992
same,normalized growth,"locus YGL173C, strain kem1, active compounds read low",1
same,normalized growth,"locus YGL227W, strain vid30, active compounds read low",0.99
same,normalized growth,"locus YGL240W, strain doc1, active compounds read low",1.02
same,normalized growth,"locus YGL248W, strain PDE1, active compounds read low",1.01
same,normalized growth,"locus YGL253W, strain hxk2, active compounds read low",0.949
same,normalized growth,"locus YGR135W, strain pre9, active compounds read low",1.03
same,normalized growth,"locus YGR229C, strain SMI1, active compounds read low",1
same,normalized growth,"locus YGR252W, strain gcn5, active compounds read low",0.998
same,normalized growth,"locus YHR013C, strain ard1, active compounds read low",0.967
same,normalized growth,"locus YHR027C, strain rpn1, active compounds read low",1.01
same,normalized growth,"locus YHR030C, strain SLT2, active compounds read low",1.02 and 1.01
same,normalized growth,"locus YHR079C, strain IRE1 (second series), active compounds read low",1
same,normalized growth,"locus YHR079C, strain IRE1, active compounds read low",1.04
same,normalized growth,"locus YHR094C, strain hxt1, active compounds read low",0.999
same,normalized growth,"locus YHR129C, strain ARP1, active compounds read low",1.01
same,normalized growth,"locus YHR142W, strain chs7, active compounds read low",0.967
same,normalized growth,"locus YHR200W, strain rpn10, active compounds read low",1.01
same,normalized growth,"locus YIL066C, strain RNR3, active compounds read low",1.01
same,normalized growth,"locus YIL073C, strain SPO22, active compounds read low",1.07
same,normalized growth,"locus YIL125W, strain kgd1, active compounds read low",0.998
same,normalized growth,"locus YIR030C, strain dcg1, active compounds read low",1
same,normalized growth,"locus YJL092W, strain hpr5, active compounds read low",0.992
same,normalized growth,"locus YJL095W, strain BCK1 (second series), active compounds read low",0.989
same,normalized growth,"locus YJL095W, strain BCK1, active compounds read low",1.03 and 1.02
same,normalized growth,"locus YJL115W, strain asf1, active compounds read low",0.996
same,normalized growth,"locus YJL129C, strain trk1, active compounds read low",0.969
same,normalized growth,"locus YJL134W, strain LCB3, active compounds read low",1.01
same,normalized growth,"locus YJL154C, strain vps35, active compounds read low",0.999
same,normalized growth,"locus YJL164C, strain tpk1, active compounds read low",1.01
same,normalized growth,"locus YJL166W, strain qcr8, active compounds read low",0.955
same,normalized growth,"locus YJL168C, strain set2, active compounds read low",1
same,normalized growth,"locus YJL187C, strain SWE1 (second series), active compounds read low",1.01
same,normalized growth,"locus YJL187C, strain SWE1, active compounds read low",0.995
same,normalized growth,"locus YJR043C, strain POL32, active compounds read low",1.01
same,normalized growth,"locus YJR066W, strain TOR1, active compounds read low",0.974
same,normalized growth,"locus YKL009W, strain mrt4, active compounds read low",0.941
same,normalized growth,"locus YKL068W, active compounds read low",1.01
same,normalized growth,"locus YKL085W, strain MDH1 (second series), active compounds read low",0.983
same,normalized growth,"locus YKL085W, strain MDH1, active compounds read low",0.983
same,normalized growth,"locus YKL160W, strain elf1, active compounds read low",0.927
same,normalized growth,"locus YKR001C, strain vps1, active compounds read low",0.986
same,normalized growth,"locus YKR026C, strain gcn3, active compounds read low",0.987
same,normalized growth,"locus YKR091W, strain srl3, active compounds read low",0.991
same,normalized growth,"locus YLL001W, strain dnm1, active compounds read low",0.926
same,normalized growth,"locus YLL026W, active compounds read low",0.999
same,normalized growth,"locus YLL041C, strain sdh2, active compounds read low",1.03
same,normalized growth,"locus YLR027C, strain aat2, active compounds read low",0.998
same,normalized growth,"locus YLR039C, strain RIC1, active compounds read low",0.996
same,normalized growth,"locus YLR058C, strain SHM2, active compounds read low",1.01
same,normalized growth,"locus YLR102C, strain apc9, active compounds read low",0.997
same,normalized growth,"locus YLR113W, strain HOG1, active compounds read low",1.02
same,normalized growth,"locus YLR221C, strain rsa3, active compounds read low",0.977
same,normalized growth,"locus YLR258W, strain gsy2, active compounds read low",1.02
same,normalized growth,"locus YLR262C, strain YPT6 (second series), active compounds read low",0.941
same,normalized growth,"locus YLR262C, strain YPT6, active compounds read low",0.982
same,normalized growth,"locus YLR268W, strain sec22, active compounds read low",0.992
same,normalized growth,"locus YLR320W, strain mms22, active compounds read low",0.994
same,normalized growth,"locus YLR330W, strain CHS5, active compounds read low",1.01
same,normalized growth,"locus YLR342W, strain FKS1 (second series), active compounds read low",1.01
same,normalized growth,"locus YLR342W, strain FKS1, active compounds read low",0.981
same,normalized growth,"locus YLR357W, strain rsc2, active compounds read low",0.957
same,normalized growth,"locus YLR370C, strain arc18, active compounds read low",1
same,normalized growth,"locus YLR371W, strain rom2, active compounds read low",1
same,normalized growth,"locus YLR384C, strain iki3, active compounds read low",1
same,normalized growth,"locus YLR418C, strain cdc73, active compounds read low",0.993
same,normalized growth,"locus YML016C, strain PPZ1, active compounds read low",1
same,normalized growth,"locus YML032C, strain rad52, active compounds read low",1
same,normalized growth,"locus YML120C, strain ndi1, active compounds read low",0.962
same,normalized growth,"locus YML124C, strain tub3, active compounds read low",1
same,normalized growth,"locus YMR058W, strain fet3, active compounds read low",0.985
same,normalized growth,"locus YMR078C, strain ctf18, active compounds read low",1.03
same,normalized growth,"locus YMR125W, strain sto1, active compounds read low",0.929
same,normalized growth,"locus YMR129W, active compounds read low",0.996
same,normalized growth,"locus YMR205C, strain PFK2, active compounds read low",0.934
same,normalized growth,"locus YMR223W, strain ubp8, active compounds read low",1.01
same,normalized growth,"locus YMR231W, strain pep5, active compounds read low",0.997
same,normalized growth,"locus YMR263W, strain SAP30, active compounds read low",1.02
same,normalized growth,"locus YMR307W, strain GAS1, active compounds read low",1.06
same,normalized growth,"locus YNL067W, strain RPL9B, active compounds read low",1.01
same,normalized growth,"locus YNL071W, strain lat1, active compounds read low",0.984
same,normalized growth,"locus YNL153C, strain GIM3, active compounds read low",1.01
same,normalized growth,"locus YNL183C, strain NPR1, active compounds read low",0.97
same,normalized growth,"locus YNL209W, strain ssb2, active compounds read low",0.997
same,normalized growth,"locus YNL233W, strain BNI4, active compounds read low",1.01
same,normalized growth,"locus YNL248C, strain rpa49, active compounds read low",0.906
same,normalized growth,"locus YNL250W, strain rad50, active compounds read low",1.02
same,normalized growth,"locus YNL271C, strain bni1, active compounds read low",0.997
same,normalized growth,"locus YNL298W, strain CLA4, active compounds read low",0.991
same,normalized growth,"locus YNL307C, strain MCK1, active compounds read low",1.01
same,normalized growth,"locus YNL322C, strain KRE1 (second series), active compounds read low",0.993
same,normalized growth,"locus YNL322C, strain KRE1, active compounds read low",1.01
same,normalized growth,"locus YNR049C, strain mso1, active compounds read low",1.01
same,normalized growth,"locus YNR052C, strain pop2, active compounds read low",1
same,normalized growth,"locus YOL006C, strain TOP1, active compounds read low",1.01
same,normalized growth,"locus YOL012C, strain htz1",1.24
same,normalized growth,"locus YOL147C, strain pex11, active compounds read low",1.01
same,normalized growth,"locus YOR001W, strain rrp6, active compounds read low",1.07
same,normalized growth,"locus YOR061W, strain CKA2, active compounds read low",1.01
same,normalized growth,"locus YOR069W, strain VPS5, active compounds read low",1.01
same,normalized growth,"locus YOR070C, strain gyp1, active compounds read low",1
same,normalized growth,"locus YOR080W, strain dia2, active compounds read low",0.996
same,normalized growth,"locus YOR083W, strain WHI5, active compounds read low",0.94
same,normalized growth,"locus YOR106W, strain vam3, active compounds read low",0.922
same,normalized growth,"locus YOR136W, strain idh2, active compounds read low",1.02
same,normalized growth,"locus YOR144C, strain elg1, active compounds read low",1
same,normalized growth,"locus YOR184W, strain ser1, active compounds read low",1.01
same,normalized growth,"locus YOR231W, strain MKK1, active compounds read low",1.02
same,normalized growth,"locus YOR265W, strain rbl2, active compounds read low",0.992
same,normalized growth,"locus YOR270C, strain vph1, active compounds read low",0.875
same,normalized growth,"locus YOR290C, strain snf2, active compounds read low",0.953
same,normalized growth,"locus YOR316C, strain cot1, active compounds read low",1
same,normalized growth,"locus YPL051W, strain arl3, active compounds read low",1.02
same,normalized growth,"locus YPL078C, strain atp4, active compounds read low",0.931
same,normalized growth,"locus YPL106C, strain sse1, active compounds read low",1.03
same,normalized growth,"locus YPL240C, strain hsp82, active compounds read low",1
same,normalized growth,"locus YPL241C, strain CIN2, active compounds read low",1.01
same,normalized growth,"locus YPL256C, strain CLN2, active compounds read low",0.994
same,normalized growth,"locus YPR119W, strain clb2, active compounds read low",1.01
same,normalized growth,"locus YPR141C, strain kar3, active compounds read low",1.01
same,normalized growth,"locus YPR163C, strain tif3, active compounds read low",1
same,normalized growth,"locus YPR167C, strain met16, active compounds read low",1.01
same,normalized growth,"strain wtn01, active compounds read low",0.991
